Results published in ChEMBL document CHEMBL1157539, “Thousands of chemical starting points for antimalarial lead identification” (Nature, 2010).
Several values for one entry are separate records, joined by “and”; a condition that tells them apart may be missing. Equal entries are not always repeated.

Tests used:
Assay type in all cases: functional
[1] = system: Plasmodium falciparum; assay: GSK_TCMDC: Inhibition of Plasmodium falciparum 3D7 in whole red blood cells, using parasite LDH activity as an index of growth. Test compounds present at 2uM
[2] = system: Plasmodium falciparum; assay: GSK_TCMDC: Inhibition of Plasmodium falciparum Dd2 in whole red blood cells, using parasite LDH activity as an index of growth. Test compounds present at 2uM
[3] = system: HepG2; assay: GSK_TCMDC: Percent inhibition of human HepG2 cell line. Test compounds present at 10uM.

Compound	Inhibition [1]	Inhibition [2] [%]	Inhibition [3] [%]
O=C(NCCCCCCNCc1ccc(-c2ccccc2)cc1)Nc1ccc(Cl)c(Cl)c1	90%	2	14
O=C(O)/C=C\C(=O)O.OCCN1CCN(C2Cc3ccc(F)cc3Sc3ccc(Cl)cc32)CC1 (centres undefined)	98%	26	56
COc1cc2c(cc1OC)CC(NCCCCCCNCCc1ccc(Cl)cc1)CC2.Cl (centres undefined)	98%	0	50
CC(=O)Nc1ccc(CN2CCN(C(c3ccc(F)cc3)c3ccc(F)cc3)CC2)cc1	93%	79	4
O=C1Nc2cccc3c2C1(CCCCN1CCC(c2cc4ccncc4[nH]2)CC1)CCC3 (centres undefined)	99% and 97%	0	0
COc1ccc(-c2c(C(F)(F)F)nn(C)c2NC(=O)Nc2ccc(F)cc2F)cc1	100%	99	8
CCCCCCNC(=N)c1ccc2[nH]c(-c3ccc(O)cc3)nc2c1.Cl	100%	99	0
COc1cc2nc(SCC(C)C)n(CCCn3ccnc3)c(=N)c2cc1OC	99%	78	15
CS(=O)(=O)CCNCc1ccc(-c2ccc3c(Nc4ccc(F)cc4Cl)ccnc3c2)o1	100%	98	29
CC(C)CCNC(=O)C1Cc2c([nH]c3cc(Br)ccc23)C2(CCN(Cc3ccccc3)CC2)N1 (centres undefined)	96%	45	10
CCNC[C@@H](O)[C@H](Cc1ccccc1)NC(=O)c1cc2c3c(c1)c(CC)cn3CCS(=O)(=O)N2C.O=CO	99%	65	0
O=C(/C=C/c1ccc(Cl)c(Cl)c1)NCCCCCN1CCC(c2n[nH]c(-c3ccccc3)c2Br)CC1	95%	23	100
Cc1cc(C(F)(F)F)cc(-n2ncc(-c3ccc(C(=O)NCc4ccccc4N)cc3)c2N)n1.O=C(O)C(F)(F)F	99%	89	10
CCOc1ccc2c(=NN=Cc3ccc(OC)c(OC)c3)cc(C)[nH]c2c1	100%	58	22
COc1ccc(CNC(=O)Nc2cc3cc(-c4ccc(CN5CCCC5)cc4)ccc3n3c(C)nnc23)cc1	100%	100	100
CN(C)CCNc1cc(-c2cccnc2)nc(-c2ccncc2)n1	100%	98	33
CC(C)(C(=O)Nc1ccc(N2CCC3(CCCN(CC4CC4)C3)CC2)c(Cl)c1)c1cccc(C(F)(F)F)c1	92%	0	27
Cc1cc(N[C@@H](Cc2ccccc2)C(=O)NCCc2ccccc2)nc(NCCc2cccs2)n1.O=C(O)C(F)(F)F	99%	84	12
Cc1cccc(C(=O)Nc2ccnc(N3CCC(N(C)Cc4cccc(O)c4)CC3)c2)c1.O=C(O)C(F)(F)F	95%	41	7
Cn1cncc1C(=O)Nc1cccc(-c2cccc(-c3nc4cc(C(F)(F)F)ccc4[nH]3)c2)c1	100%	99	38
Cl.O=C(Nc1ccc2c(c1)CNCC2)c1ccc(-c2ccc(Cl)cc2)cc1	96%	28	52
Cl.O=C(Nc1cccc(-c2nn3ncccc3c2-c2ccnc(Nc3cccnc3)n2)c1)c1c(F)cccc1F	96%	70	5
Cc1cccc2nc(-c3cccc(-c4ccc(NC(=O)Nc5cccc(C#N)c5)cc4)c3)[nH]c12	100%	91	50
CCn1c(Sc2ccc(C#N)c([N+](=O)[O-])c2)nnc1-c1ccc(OC)cc1	98%	94	0
Fc1ccc(NC(=S)NCCc2ccccc2)cc1	99%	0	0
C=CCn1c(C)cc(C(=O)COc2ccc(S(=O)(=O)N3CCOCC3)cc2[N+](=O)[O-])c1C	94%	5	0
NS(=O)(=O)c1cccc(-c2ccc3nccc(-c4cccc(S(N)(=O)=O)c4)c3c2)c1	98%	99	40
CNc1ccc(CNCc2cccc(-c3ccc(-c4nc5cc(C(F)(F)F)ccc5[nH]4)cc3)c2)cc1.O=C(O)C(F)(F)F	100%	100	21
